Experimental data as given in PubChem BioAssay AID1768 (National Center for Advancing Translational Sciences (NCATS), 2009).
The campaign covered roughly 270,000 compounds. About 620 (0.23%) were called active. A call without a number means that no potency is given here. About 12% were inconclusive and are not listed. The call rests on the fitted dose curve; in most records, active means well fitted inhibition curve with a large enough effect in the polarisation, with a control signal flat (not every such curve was filed as active); inconclusive means small, poorly fitted or top-dose-only effect, or effect the other way, or a change in a side signal; inactive means no such curve, though single readings can be large or run the other way; the % refers to the polarisation. Only a selection was taken, and actives are over-represented in it overall.

molecular target: Menin (Homo sapiens) (UniProt O00255); assay: qHTS Assay for Inhibitors Targeting the Menin-MLL Interaction in MLL Related Leukemias: Competition With Texas Red Labeled MLL-derived Mutant Peptide; conditions: fluorescence polarization; series mostly up to 61.6 µM
Sequence (O00255 whole entry, looked up, the tested form may be a part): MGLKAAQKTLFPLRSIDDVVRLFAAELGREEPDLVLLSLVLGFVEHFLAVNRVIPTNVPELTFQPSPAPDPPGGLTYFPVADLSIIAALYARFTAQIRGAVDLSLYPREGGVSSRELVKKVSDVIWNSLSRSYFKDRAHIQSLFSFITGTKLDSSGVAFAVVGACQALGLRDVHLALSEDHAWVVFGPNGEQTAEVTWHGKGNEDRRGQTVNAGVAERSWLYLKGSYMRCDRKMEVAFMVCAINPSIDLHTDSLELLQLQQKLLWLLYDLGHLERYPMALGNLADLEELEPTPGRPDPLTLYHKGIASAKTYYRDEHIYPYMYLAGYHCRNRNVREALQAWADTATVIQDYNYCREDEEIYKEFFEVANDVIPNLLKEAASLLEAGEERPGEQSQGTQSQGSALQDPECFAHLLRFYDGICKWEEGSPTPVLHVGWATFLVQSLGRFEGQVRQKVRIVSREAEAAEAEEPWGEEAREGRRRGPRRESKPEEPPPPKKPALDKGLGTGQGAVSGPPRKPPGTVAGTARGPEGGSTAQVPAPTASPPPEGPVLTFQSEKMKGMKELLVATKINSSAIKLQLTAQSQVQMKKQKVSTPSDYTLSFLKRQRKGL
From the text: qHTS Assay for Inhibitors Targeting the Menin-MLL Interaction in MLL Related Leukemias NIH Chemical Genomics Center [NCGC] NIH Molecular Libraries Probe Centers Network [MLPCN] MLPCN Grant: MH084875-01A1 Assay Submitter (PI): Jolanta Grembecka, Tomasz Cierpicki, University of Virginia Translocations of the MLL (Mixed Lineage Leukemia) gene are frequently found in human leukemias affecting both children and adults. Fusion of MLL to one of more than 60 genes results in generation of oncogenic proteins upregulating Hox genes, which are vital to blood cell development. Patients harboring fusion of the MLL gene suffer from aggressive leukemias and respond poorly to available therapies. All of the oncogenic fusion proteins have a preserved N-terminal fragment of MLL that has been identified to interact with menin. It has been recently discovered that association with menin is critical to the leukemogenic activity of the MLL fusion oncoproteins. Selective targeting of the menin-MLL interaction could provide an attractive therapeutic approach to develop novel drugs for MLL-related leukemias. Small molecules blocking the menin-MLL interaction should reverse the oncogenic potential of MLL fusion proteins. We have developed and optimized a fluorescence polarization-based assay for the identification of Menin-MLL inhibitors. The assay was run employing two different MLL-derived peptides. The present assay uses a 12 amino acid peptide labeled with fluorescein at its N-terminus. This peptide consists of the menin high affinity binding motif from MLL and is potently bound by menin. Another peptide with a mutated sequence, labeled with Texas Red, was used in parallel as a less stringent screen for inhibitors.
The Menin protein, the MLL-wild type (w.t.) derived peptide (N-terminal 12 amino acids), the MLL-derived peptide labeled with Texas Red and the MLL-w.t. peptide labeled with Fluorescein were kindly supplied by laboratory of Dr. Jolanta Grembecka, University of Virginia. All protein and peptide solutions were stored in single use aliquots at -80C. The Eu3+ Cyrptate-conjugated mouse monoclonal antibody anti-6 Histidine (Eu3+-AB) and the Streptavidin-XL665 conjugate (XL665) were purchased from Cisbio International (Bedford, MA). All antibody and XL665 conjugate solution stocks were stored in single use aliquots at -20C. The Buffer components for all assays were purchased from Sigma-Aldrich (St. Louis, MO) and Invitrogen (Carlsbad, CA). FP Assay Reagents: 1. FP reaction buffer: 50 mM Tris-HCl pH 7.5, 50 mM NaCl, 1mM DTT. Before use, 0.05% BSA is added. 2. Menin protein, MLL-w.t. labeled with fluorescein, MLL-mutant peptide labeled with texas red. Stored in singe use aliquots at -80C. 3. MLL-w.t. unlabeled peptide as positive control: 10 uM final in FP buffer. FP Assay Procedure: 1. Prepare Menin at 200 nM, MLL-w.t.-fluorescein at 25 nM, and MLL-mutant-texas red at 50 nM mixture in FP buffer. 2. Prepare Menin at 200 nM, MLL-w.t.-fluorescein at 25 nM, MLL-mutant-texas red at 50 nM, and 10 uM MLL-w.t. unlabeled mixture in FP buffer. 3. Prepare MLL-w.t.-fluorescein at 25 nM and MLL-mutant-texas red at 50 nM mixture in FP buffer. 3. Dispense 4 ul per well of reagent in step 1 in columns 2, 4 - 48 in a black 1536 well plate, dispense 4 ul per well of reagents from steps 2 and 3 in columns 1 and 3 respectively. Incubate plate at ambient for 15 minutes. 4. Transfer 23 nl per well of compound to plate and incubate at ambient for 1 hr. 5. Read fluorescence polarization for each label using the PerkinElmer Envision. Envision protocol for fluorescein: FITC FP Dual Enh Mirror, Excitation filter 480, Emission filter (1) P-pol 535, Emission filter (2) S-pol 535 Envision protocol for texas red: FP Dual Enh Mirror, Excitation filter 555, Emission filter (1) P-pol 632, Emission filter (2) S-pol 632
Potency means the concentration at half of the fitted maximal effect.

SMILES	Potency
CCOc1cc(-c2cc(-c3ccc(NC(C)=O)cc3)nc(N)c2C#N)ccc1O	inactive
CC(=O)N1c2ccc(S(=O)(=O)N3CCCC(C(=O)Nc4ccc(C)cc4C)C3)cc2CC1C (stereo not given)	inactive
COc1cccc(OCC(O)CNC(=O)c2oc3c(C)c(C)ccc3c2C)c1 (stereo not given)	inactive
COc1cccc(N(CC(=O)NCc2ccccc2)C(=O)CCC(=O)Nc2nccs2)c1	inactive
CCOc1cccc(C(=O)Nc2nnc(-c3cccs3)s2)c1	inactive
CCc1ccc(N(C(=O)c2csnn2)C(C(=O)NC2CCCCC2)c2cccnc2)cc1 (stereo not given)	inactive
CC1(C)CCSC(/C=C/c2ccccc2)=N1	31.6 µM (active)
COc1ccc(CN2CCC(=O)c3ccccc3S2(=O)=O)cc1	inactive
COCCN1C(=O)C(=O)/C(=C(/O)c2ccc(S(=O)(=O)N3CCCCC3)cc2)C1c1ccc(OC)c(OC)c1 (stereo not given)	inactive
COc1ccc(-c2noc(CCCC(=O)NC3CCCC3)n2)cc1OC	inactive
COc1ccc(-n2nc(C(=O)NCC(=O)N3CCN(c4ccccc4OC)CC3)c3ccccc3c2=O)c(OC)c1	inactive
COc1ccc(N2CCN(S(=O)(=O)CCNC(=O)C34CC5CC(CC(C5)C3)C4)CC2)cc1	inactive
C=C1C(=CC=C2CCC[C@@]3(C)[C@@H]2CC[C@H]3[C@H](C)CCCC(C)C)C[C@@H](O)C[C@@H]1O	inactive
COCCNc1ccc(-c2n[nH]c(=O)c3ccccc23)cc1[N+](=O)[O-]	inactive
O=C1CCC(C(=O)N2CCN(c3ccccc3Cl)CC2)CN1CC1CCCCC1 (stereo not given)	inactive
Cc1ccccc1OCC(=O)Nc1ccc(S(=O)(=O)N2CCOCC2)cc1	inactive
CCN1C(=S)N[C@@H](c2cccc(C(F)(F)F)c2)C(C(=O)OC)=C1C	inactive
CCNC(=O)c1cnn(-c2ccccc2)c1-c1ccccc1	inactive
Cc1cccc(OCC(=O)Nc2ccc(NC(=O)c3ccco3)c(C)c2)c1	inactive
O=C(N/C(=C/c1ccc(Cl)cc1)C(=O)N1CCCCC1)c1ccco1	inactive
CCN(CC)CCCNC(=O)COc1ccc2oc3c(c2c1)CCCC3	inactive
COC(=O)c1ccc2c(=O)n(CCN3CCOCC3)c(SCC(=O)Nc3cccc(OC)c3)nc2c1	inactive
COc1ccc(CN2CCCC(N3CCc4ccccc4C3)C2)c(O)c1 (stereo not given)	inactive
CC1CCN(CC(O)COc2ccc(C(=O)c3ccccc3)cc2)CC1 (stereo not given)	inactive
Cc1ccc(CNC(=O)C2(C(F)(F)F)C/C(=C\CCO)CCCO2)o1 (stereo not given)	inactive

SMILES	Potency
CCCNC(=O)c1ccc(N2CCC3(CC2)CC(c2ccc(Cl)cc2)=NO3)c([N+](=O)[O-])c1	inactive
CCOC(=O)N1CC=C2C(C#N)=C(N)C(C#N)(C#N)[C@H](c3cccs3)[C@H]2C1	inactive
COc1ccc(Br)cc1C1C2C=CCC(C)C2C(=O)N1Cc1ccccc1 (stereo not given)	inactive
O=C(c1cc(C(=O)N2CCN(c3ccc(F)cc3)CC2)cc([N+](=O)[O-])c1)N1CCN(c2ccc(F)cc2)CC1	inactive
C/C(=N\NC(=O)c1ccoc1C)c1ccccc1O	inactive
Cc1ccc(N(Cc2cc3ccccc3[nH]c2=O)C(=O)c2cccs2)cc1	inactive
CCn1c(=N)c(C(=O)NCCCOC)cc2c(=O)n3cccc(C)c3nc21	inactive
Cc1ccc(N(Cc2cc(=O)[nH]c3ccccc23)C(=O)CCl)cc1	10 µM (active)
Cc1cccc(NC(=S)NCCc2ccc(Cl)cc2)c1C	inactive
Cc1ccc(OCC(=O)Nc2ccc(N3CCN(C(=O)c4ccco4)CC3)cc2)c(C)c1	inactive
CCn1c(Cc2ccc(OC)cc2)nnc1SCC(=O)Nc1ccc(N2CCOCC2)cc1	inactive
CC(C)C(C)NC(=O)COc1nc2ccccc2nc1N(C)C1CCCCC1 (stereo not given)	inactive
Cc1ccc(-n2ncc(C(=O)NC3CC3)c2C2CCN(C(=O)OC(C)(C)C)CC2)c(C)c1	inactive
Cc1c(C)c2ccc(OCC(=O)N3CCN(c4cccc(Cl)c4)CC3)cc2oc1=O	inactive
CCC(C(=O)OC)n1cnc2scc(-c3ccc(C)cc3)c2c1=O (stereo not given)	inactive
Cc1ccc(C)c(N2CCN(C(=O)CCCn3c(=O)c4cccn4c4cccnc43)CC2)c1	inactive
CC(=O)N1c2ccc(S(=O)(=O)N3CCC(C(=O)NC4CCCC(C)C4C)CC3)cc2CC1C (stereo not given)	inactive
CCCNC(=O)CCc1c(C)nc2c(c(C)nn2-c2ccc(C)cc2)c1C	inactive
COc1ccc(-c2ccc(OC)c(C3C4C=CCC(C)C4C(=O)N3Cc3ccccc3)c2)cc1C (stereo not given)	inactive
Cc1ccc2nc(-c3ccncc3)cc(C(=O)Nc3ccncc3)c2c1	inactive
Cc1ccc(/C=C2/SC(=S)N(CCC(=O)NCCCN3CCOCC3)C2=O)cc1	inactive
CCCOc1ccc(N/C=C/C(=O)C(C)(C)C)cc1	inactive
CCN(CC)S(=O)(=O)c1ccc(N2CCOCC2)c(NC(=O)C2CSC3(C)CCC(=O)N23)c1 (stereo not given)	inactive
CCOC(=O)c1c(-c2ccc(-c3ccccc3)cc2)csc1NC(=O)CCC(=O)O	inactive
CN(C)c1ccnc(Oc2ccc(F)cc2)c1C#N	inactive
